Measurements: PubChem BioAssay (Tox21)
Where “and” joins values, the source holds several entries; their conditions need not be identical. Equal entries are not always repeated. A number with no mark means an inactive call. Inconclusive results are not listed. A call without a number means that no potency is given here. Calls of active or inactive are those of the source. Unless noted, calls follow the shape of the dose curve; as a rule, active = well fitted curve in the direction sought with a large enough effect in the repeat runs; inconclusive = weak or mixed curves; inactive = flat fitted curve, though single readings scatter.

Tests used:
[1] = qHTS assay to test for compound auto fluorescence at 535 nm (green) in HEK293 cells (AID 720680)
[2] = qHTS assay to test for compound auto fluorescence at 460 nm (blue) in HEK293 cell free culture (AID 720681); also: potency is read from the fitted curve at half-maximal effect
In short: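 Test compounds were pinned into cell-free culture medium (DMEM with 10% FBS) and fluorescence was read directly at Ex/Em 405/460 nm. Signals were expressed as fluorescence equivalents of triamterene, with DMSO vehicle as control.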

[3] = qHTS assay to test for compound auto fluorescence at 535 nm (green) in HEK293 cell free culture (AID 720682)
In short: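 Compounds were pin-transferred into cell-free DMEM with 10% FBS, and green fluorescence was read at excitation 485 nm and emission 535 nm. Intensities were expressed as fluorescein-equivalent values.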

[4] = qHTS assay to test for compound auto fluorescence at 590 nm (red) in HepG2 cell free culture (AID 720684)
In short: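 Red fluorescence (540 nm excitation, 590 nm emission) was measured after compound transfer into cell-free MEM supplemented with 10% FBS. Values are equivalencies against Rose Bengal sodium.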

[5] = qHTS assay to test for compound auto fluorescence at 460 nm (blue) in HepG2 cell free culture (AID 720685)
In short: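 Compound (23 nL) or DMSO pinned into cell-free MEM with 10% FBS; blue fluorescence read at 405/460 nm excitation/emission, expressed as auto-fluorescence equivalency to triamterene.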

[6] = qHTS assay to test for compound auto fluorescence at 535 nm (green) in HepG2 cell free culture (AID 720686)
[7] = qHTS assay to test for compound auto fluorescence at 460 nm (blue) in HepG2 cells (AID 720687)
In short: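 Cells (2,000/well in MEM with 10% FBS) attached overnight at 37 C, then were exposed to compound or DMSO for 1 hr at 37 C, 5% CO2. Fluorescence read at Ex/Em 405/460 nm, expressed as triamterene-equivalent signal.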

[8] = qHTS assay to test for compound auto fluorescence at 590 nm (red) in HEK293 cell free culture (AID 720683)
In short: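 Tox21 10K library compounds were pinned into cell-free DMEM with 10% FBS and fluorescence was read at excitation 540 nm. Activity is expressed as Rose Bengal sodium equivalency.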

[9] = target: Glucocorticoid receptor (Homo sapiens) (UniProt P04150); assay: qHTS assay to identify small molecule agonists of the glucocorticoid receptor (GR) signaling pathway (AID 720691; active = well fitted activation curve with a large enough effect in the signal ratio in the repeat runs, not every such curve was filed as active; the % refers to the signal ratio)
In short: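 Fluorescence intensity from LiveBLAzer B/G FRET substrate (2 h, room temperature) reports beta-lactamase expression driven by the glucocorticoid response element in GR-bla HeLa cells after 18 h compound exposure at 37 C.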

[10] = target: Glucocorticoid receptor (Homo sapiens) (UniProt P04150); assay: qHTS assay to identify small molecule antagonists of the glucocorticoid receptor (GR) signaling pathway (AID 720692; active = well fitted inhibition curve with a large enough effect in the signal ratio in the repeat runs, not every such curve was filed as active; the % refers to the signal ratio; also: potency is read from the fitted curve at half-maximal effect)
In short: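 HeLa GR-bla cells; cmpd + dex 5 nM final, 18 h 37 C; LiveBLAzer B/G FRET substrate 2 h RT; fluorescence intensity read. Antagonist mode, qHTS.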

Chain of Glucocorticoid receptor (Homo sapiens) (P04150 whole entry, looked up): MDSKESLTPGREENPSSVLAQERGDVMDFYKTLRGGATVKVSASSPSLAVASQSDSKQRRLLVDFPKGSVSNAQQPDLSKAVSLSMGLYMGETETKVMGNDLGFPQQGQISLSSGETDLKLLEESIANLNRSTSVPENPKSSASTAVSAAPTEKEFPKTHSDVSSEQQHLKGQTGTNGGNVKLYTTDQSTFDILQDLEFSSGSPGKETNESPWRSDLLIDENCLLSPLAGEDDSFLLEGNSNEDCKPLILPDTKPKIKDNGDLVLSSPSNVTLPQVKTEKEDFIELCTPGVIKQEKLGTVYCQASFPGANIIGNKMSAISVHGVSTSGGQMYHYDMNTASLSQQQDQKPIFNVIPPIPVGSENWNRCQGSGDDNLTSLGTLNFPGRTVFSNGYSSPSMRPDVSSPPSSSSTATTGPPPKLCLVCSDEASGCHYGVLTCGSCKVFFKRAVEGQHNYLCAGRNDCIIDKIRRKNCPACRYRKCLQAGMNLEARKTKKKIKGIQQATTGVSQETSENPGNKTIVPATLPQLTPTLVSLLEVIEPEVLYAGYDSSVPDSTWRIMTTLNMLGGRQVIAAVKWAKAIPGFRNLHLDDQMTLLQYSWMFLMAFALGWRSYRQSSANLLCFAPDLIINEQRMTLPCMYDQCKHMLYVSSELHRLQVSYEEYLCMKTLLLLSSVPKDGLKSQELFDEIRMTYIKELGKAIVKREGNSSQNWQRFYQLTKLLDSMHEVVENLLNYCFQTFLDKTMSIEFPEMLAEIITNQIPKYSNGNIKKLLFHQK

Row | Structure (SMILES) | outcome [1] | Potency [2] | outcome [3] | outcome [4] | Potency [5] | outcome [6] | Potency [7] | outcome [8] | Potency [9] | Potency [10]
1 | CC(C)OC(=S)S | inactive | inactive | inactive | inactive | inactive | inactive | inactive |  |  | 
2 | c1ccc2c(c1)[nH]c1cnccc12 | inactive |  | inactive | inactive | inactive | inactive |  | inactive |  | 
3 | Cc1cc(N=Nc2ccccc2C)ccc1N | inactive | inactive | inactive | inactive | inactive | inactive | inactive |  | inactive | 
4 | CCOCn1c(-c2ccc(Cl)cc2)c(C#N)c(Br)c1C(F)(F)F | inactive | inactive | inactive | inactive | inactive | inactive | inactive |  | inactive | 
5 | ClCc1ccc(Cl)cc1Cl | inactive | inactive | inactive | inactive | inactive | inactive | inactive |  | inactive | inactive
6 | CCOC(=O)OC1=C(c2cc(C)ccc2C)C(=O)NC12CCC(OC)CC2 (stereo not given) | inactive | inactive | inactive | inactive | inactive | inactive | inactive |  | inactive | 
7 | Clc1ccc(COC(Cn2ccnc2)c2ccc(Cl)cc2Cl)cc1 (stereo not given) | inactive | inactive | inactive | inactive | inactive | inactive | inactive |  |  | 
8 | COc1cc(C=O)cc2c1[C@H](COC(N)=O)[C@]1(OC(C)=O)ON2C[C@H]2[C@@H]1N2C(C)=O | inactive | inactive | inactive | inactive | inactive | inactive | inactive |  |  | 
9 | C[C@@H]1CC[C@@]2(OC1)O[C@H]1[C@@H](O)[C@H]3[C@@H]4CC[C@H]5C[C@@H](O[C@@H]6O[C@H](CO)[C@H](O[C@@H]7O[C@H](CO)[C@@H](O)[C@H](O[C@@H]8OC[C@@H](O)[C@H](O)[C@H]8O)[C@H]7O[C@@H]7O[C@H](CO)[C@@H](O)[C@H](O[C@@H]8O[C@H](CO)[C@@H](O)[C@H](O)[C@H]8O)[C@H]7O)[C@H](O)[C@H]6O)[C@H](O)C[C@]5(C)[C@H]4CC[C@]3(C)[C@H]1[C@@H]2C | inactive | inactive | inactive | inactive | inactive | inactive | inactive |  |  | 
10 | CC1(C)[C@H](C(=O)O[C@H](C#N)c2cccc(Oc3ccccc3)c2)[C@@H]1/C=C(\Cl)C(F)(F)F | inactive | inactive | inactive | inactive | inactive | inactive | inactive |  | inactive | 
11 | CCN(CC)c1c([N+](=O)[O-])cc(C(F)(F)F)c(N)c1[N+](=O)[O-] | inactive |  | inactive | inactive | inactive | inactive | inactive | inactive |  | 
12 | CC(C)OC(=O)C(O)(c1ccc(Cl)cc1)c1ccc(Cl)cc1 | inactive | inactive | inactive | inactive | inactive | inactive | inactive |  | inactive | 30.9 µM (active)
13 | ClC1=C(Cl)[C@]2(Cl)[C@@H]3[C@@H]4C[C@@H]([C@H]5O[C@@H]45)[C@@H]3[C@@]1(Cl)C2(Cl)Cl | inactive | inactive | inactive | inactive | inactive | inactive | inactive |  | inactive | 36.7 µM (active)
14 | CCCCN(CCCC)C(=S)[S-].CCCCN(CCCC)C(=S)[S-].[Zn+2] | inactive | inactive | inactive | inactive | inactive | inactive | inactive |  |  | 
15 | N#CNC#N | inactive | inactive | inactive | inactive | inactive | inactive | inactive |  | inactive | inactive
16 | CC(C)(C)C(O)/C(=C\c1ccc(Cl)cc1Cl)n1cncn1 (stereo not given) | inactive | inactive | inactive | inactive | inactive | inactive | inactive |  | inactive | 59.3 µM (active)
17 | Clc1ccc(C(c2ccccc2Cl)C(Cl)(Cl)Cl)cc1 (stereo not given) | inactive | inactive | inactive | inactive | inactive | inactive | inactive | inactive |  | 22 µM (active) and 20.3 µM (active)
18 | O=S(=O)(c1ccc(Cl)cc1)c1ccc(Cl)cc1 | inactive | inactive | inactive | inactive | inactive | inactive | inactive |  | inactive | 
19 | CCCN(CCC)CCc1c[nH]c2ccccc12 | inactive | inactive | inactive | inactive | inactive | inactive | inactive |  | inactive | inactive
20 | Cc1c(Cl)c(=O)oc2cc(OP(=O)(OCCCl)OCCCl)ccc12 | inactive | 12.6 µM (active) | inactive | inactive |  | inactive |  |  | inactive | inactive
21 | COc1cc(N)c(Cl)cc1C(=O)NC1CN2CCC1CC2 (stereo not given) | inactive | inactive | inactive | inactive | inactive | inactive | inactive |  | inactive | inactive
22 | O=[N+]([O-])c1cc([N+](=O)[O-])c2ccccc2c1 | inactive | inactive | inactive | inactive | inactive | inactive | inactive |  | inactive | 
